Each structure is given as a SMILES string. Records with an inconclusive call do not appear. Activity calls are given as the source filed them. How the source made its calls, unless noted: active means hit-call score of the fitted dose curve at least 0.9, where 1 is the maximum; inconclusive means response in the unintended direction; inactive means score below 0.9.

A short description of test [1]: ATG_TAL_CIS: Attagene CIS-FACTORIAL HepG2 Assay for human TAL Basal Promoter (AID 2282966; active means hit-call score of the fitted dose curve at least 0.9, where 1 is the maximum; inactive means score below 0.9;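 further: background control endpoint measuring basal TAL promoter reporter mRNA not a specific factor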). Particulars: HepG2 Attagene cis-factorial TAL promoter reporter; actives raise or lower the signal. In a few lines:
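HepG2 cells transiently transfected with multiplexed cis-promoter reporter units, dosed 24 h. Reporter mRNA quantified by RT-PCR, 6-FAM labelling, HpaI digestion and capillary electrophoresis; TAL basal promoter serves as background control, fitted bidirectionally versus DMSO.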

Test [2] can be described thus: ATG_TGFb_CIS: Attagene CIS-FACTORIAL HepG2 Assay for human Transforming Growth Factor (TGF) (AID 2282967; active means hit-call score of the fitted dose curve at least 0.9, where 1 is the maximum; inactive means score below 0.9). Particulars: HepG2 Attagene CIS TGFb reporter, mRNA transcription; actives raise or lower the signal. In a few lines:
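Readout: fluorescently labeled reporter cDNA fragments resolved by capillary electrophoresis after RT-PCR. Transfected HepG2 cells dosed for 24 h; endogenous TF activity at TGFB1-linked cis element; gain or loss fitted relative to DMSO.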

The target of test [3] is X-box-binding protein 1 (Homo sapiens) (UniProt P17861). Briefly: ATG_Xbp1_CIS: Attagene CIS-FACTORIAL HepG2 Assay for human X-box Binding Protein 1 (XBP1) (AID 2282972; active means hit-call score of the fitted dose curve at least 0.9, where 1 is the maximum; inactive means score below 0.9). The note with it: HepG2 XBP1 cis-element reporter, Attagene multiplex; actives raise or lower the signal. In a few lines: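 HepG2, transient MRTU transfection (cis-promoter driven), 24 h compound exposure. Total RNA → oligo(dT) RT → PCR → 6-FAM labeling → HpaI cut → CE. Bidirectional fit vs DMSO.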
X-box-binding protein 1 (Homo sapiens), sequence (P17861 whole entry, looked up): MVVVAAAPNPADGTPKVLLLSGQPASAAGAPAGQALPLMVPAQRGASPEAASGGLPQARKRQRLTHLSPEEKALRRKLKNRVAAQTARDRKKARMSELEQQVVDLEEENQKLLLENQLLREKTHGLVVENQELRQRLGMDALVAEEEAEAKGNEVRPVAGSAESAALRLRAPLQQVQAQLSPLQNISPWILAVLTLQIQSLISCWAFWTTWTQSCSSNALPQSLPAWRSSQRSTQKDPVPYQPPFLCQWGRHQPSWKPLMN

For test [4], the target named is Estrogen-related receptor gamma (Homo sapiens) (UniProt P62508). As to the kind of experiment: ATG_ERRg_TRANS: Attagene TRANS-FACTORIAL HepG2 Assay for human Estrogen-Related Receptor gamma (ERRg) (AID 2282977).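 Further: hits increase reporter signal over DMSO so potencies reflect activators.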 Particulars: HepG2 Attagene TRANS reporter, ERRg transactivation. In a few lines:
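HepG2 cells transiently transfected with multiplexed GAL4-UAS reporter units driven by chimeric NR-Gal4 proteins; 24 h exposure. Reporter mRNA quantified by RT-PCR, fluorescent labelling, HpaI digestion and capillary electrophoresis; gain of signal vs DMSO.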

In test [5] the target is Oxysterols receptor LXR-alpha (Homo sapiens) (UniProt Q13133). As to the kind of experiment: ATG_LXRa_TRANS: Attagene TRANS-FACTORIAL HepG2 Assay for human Liver X Receptor alpha (LXRa) (AID 2282980). Particulars: HepG2 Attagene TRANS reporter, LXRa transactivation. In a few lines: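 HepG2 cells transiently transfected with GAL4-UAS reporter units for chimeric NR-Gal4 proteins, exposed to chemicals for 24 h. Reporter mRNA quantified by RT-PCR and capillary electrophoresis; gain of signal fitted relative to DMSO.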
Oxysterols receptor LXR-alpha (Homo sapiens), sequence (Q13133 whole entry, looked up, the tested form may be a part): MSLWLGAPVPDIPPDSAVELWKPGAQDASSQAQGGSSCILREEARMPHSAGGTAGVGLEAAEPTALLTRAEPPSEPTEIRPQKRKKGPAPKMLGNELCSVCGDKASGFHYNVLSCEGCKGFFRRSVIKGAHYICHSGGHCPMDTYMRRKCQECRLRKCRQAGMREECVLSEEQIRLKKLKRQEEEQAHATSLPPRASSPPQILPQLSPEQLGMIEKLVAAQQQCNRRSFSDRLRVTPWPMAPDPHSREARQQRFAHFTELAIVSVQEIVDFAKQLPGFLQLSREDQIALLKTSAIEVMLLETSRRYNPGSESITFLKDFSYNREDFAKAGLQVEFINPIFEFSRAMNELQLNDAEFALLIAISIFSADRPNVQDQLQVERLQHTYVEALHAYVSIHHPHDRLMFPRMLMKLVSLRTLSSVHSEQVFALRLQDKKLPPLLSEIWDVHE

Test [6] concerns the target Oxysterols receptor LXR-beta (Homo sapiens) (UniProt P55055). As to the kind of experiment: ATG_LXRb_TRANS: Attagene TRANS-FACTORIAL HepG2 Assay for human Liver X Receptor beta (LXRb) (AID 2282981). Particulars: HepG2 Attagene TRANS GAL4-LXRb reporter, mRNA. In a few lines: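 In this TRANS format, exogenous chimeric NR-Gal4 protein activity, not endogenous factors, drives reporter expression in transfected human HepG2 cells. Exposure lasted 24 h; reporter mRNA was read by fluorescent capillary electrophoresis.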

Test [7] addresses Hepatocyte nuclear factor 4-alpha (Homo sapiens) (UniProt P41235). Briefly: ATG_HNF4a_TRANS: Attagene TRANS-FACTORIAL HepG2 Assay for human Hepatocyte Nuclear Factor 4 alpha (HNF4a) (AID 2282982). The note with it: HepG2 HNF4a transactivation reporter, mRNA readout. In a few lines: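 Cells used were human HepG2, transiently carrying GAL4-UAS reporter units read out against exogenous NR-GAL4 chimeras. Reporter transcript levels after 24 h dosing were quantified by fluorescent RT-PCR and capillary electrophoresis.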

Test [8] is described as follows: ATG_M_06_TRANS: Attagene TRANS-FACTORIAL HepG2 Assay for M06 Transcription Factor (Internal Marker) (AID 2282983). Particulars: HepG2 Attagene TRANS M06 internal marker reporter. The procedure, abridged: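 HepG2 cells transiently transfected with GAL4-UAS multiple reporter units, dosed 24 h. Reporter RNA reverse-transcribed, PCR-amplified, 6-FAM-labeled, HpaI-digested and quantified by capillary electrophoresis; this internal-marker signal fitted upward relative to DMSO.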

The nature of test [9]: ATG_M_32_TRANS: Attagene TRANS-FACTORIAL HepG2 Assay for M32 Transcription Factor (Internal Marker) (AID 2282984). The note with it: HepG2 Attagene TRANS M32 internal marker reporter. The procedure, abridged:
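Human hepatoma HepG2, transient MRTU transfection, 24 h treatment. RNA → RT-PCR → fluorescent primer extension → HpaI digest (2 h, 37 C) → CE. Positive-direction fit vs DMSO.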

Test [10] deals with Nuclear receptor subfamily 4 group A member 2 (Homo sapiens) (UniProt P43354). As to the kind of experiment: ATG_NURR1_TRANS: Attagene TRANS-FACTORIAL HepG2 Assay for human Nuclear Receptor Related Protein 1 (NURR1) (AID 2282985). Particulars: HepG2 Attagene TRANS reporter, mRNA readout. In a few lines: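 After 24 h chemical dosing, total RNA from transiently transfected HepG2 cells was reverse-transcribed and reporter cDNA PCR-amplified, FAM-labelled and analysed by capillary electrophoresis. Activity fitted in positive direction, DMSO as negative control.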
Nuclear receptor subfamily 4 group A member 2 (Homo sapiens), sequence (P43354 whole entry, looked up): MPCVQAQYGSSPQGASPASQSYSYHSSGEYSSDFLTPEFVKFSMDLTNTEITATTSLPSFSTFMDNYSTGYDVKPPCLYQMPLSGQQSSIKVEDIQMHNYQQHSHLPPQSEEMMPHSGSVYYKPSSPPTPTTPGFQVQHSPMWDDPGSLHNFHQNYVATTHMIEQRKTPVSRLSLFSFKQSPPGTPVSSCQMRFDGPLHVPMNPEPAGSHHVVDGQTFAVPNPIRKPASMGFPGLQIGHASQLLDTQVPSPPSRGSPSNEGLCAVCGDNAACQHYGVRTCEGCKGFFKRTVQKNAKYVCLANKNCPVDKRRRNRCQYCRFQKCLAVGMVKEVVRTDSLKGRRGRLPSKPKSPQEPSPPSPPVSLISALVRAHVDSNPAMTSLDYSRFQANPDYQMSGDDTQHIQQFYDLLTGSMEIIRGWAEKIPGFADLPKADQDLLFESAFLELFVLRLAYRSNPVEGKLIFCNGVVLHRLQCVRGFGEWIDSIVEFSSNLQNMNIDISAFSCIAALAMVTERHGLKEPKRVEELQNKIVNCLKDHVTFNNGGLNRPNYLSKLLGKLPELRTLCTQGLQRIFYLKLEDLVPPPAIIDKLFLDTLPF

Test [11] addresses Transcriptional activator Myb (Homo sapiens) (UniProt P10242). Briefly: ATG_Myb_CIS: Attagene CIS-FACTORIAL HepG2 Assay for human Myeloblastosis (Myb) Proto-Oncogene Transcription Factor (AID 2282986; active means hit-call score of the fitted dose curve at least 0.9, where 1 is the maximum; inactive means score below 0.9). Particulars: HepG2 Attagene CIS-FACTORIAL Myb reporter transcription; actives raise or lower the signal. The procedure, abridged:
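Transiently transfected HepG2 cells carrying a multiplexed cis-promoter reporter set report endogenous Myb activity after 24 h compound exposure. Reporter mRNA is read by RT-PCR with capillary electrophoresis of fluorescent products, fitted bidirectionally against DMSO.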

Test [12] can be described thus: ATG_M_19_TRANS: Attagene TRANS-FACTORIAL HepG2 Assay for M19 Transcription Factor (Internal Marker) (AID 2282974). The note with it: HepG2 Attagene TRANS-FACTORIAL M19 internal marker reporter. In a few lines: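 HepG2 transiently transfected with GAL4-UAS multiplex reporter constructs, exposed 24 h; reporter RNA quantified by RT-PCR, 6-FAM labeling, HpaI digestion and capillary electrophoresis; internal background marker fitted upward versus DMSO.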

The target in test [13] is Bile acid receptor (Homo sapiens) (UniProt Q96RI1). As to the kind of experiment: ATG_FXR_TRANS: Attagene TRANS-FACTORIAL HepG2 Assay for Farnesoid X Receptor (FXR) (AID 2282979).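 Further: hits raise reporter mRNA above DMSO so AC50 marks FXR activation.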 The note with it: HepG2 Attagene TRANS FXR-GAL4 reporter transcription. In a few lines: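 HepG2 cells were transiently transfected with GAL4-UAS reporters driven by chimeric NR-Gal4 proteins and dosed for 24 h. Reporter mRNA was quantified by RT-PCR, fluorescent labelling, HpaI digestion and capillary electrophoresis, with gain of signal scored versus DMSO.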
Bile acid receptor (Homo sapiens), sequence (Q96RI1 whole entry, looked up, the tested form may be a part): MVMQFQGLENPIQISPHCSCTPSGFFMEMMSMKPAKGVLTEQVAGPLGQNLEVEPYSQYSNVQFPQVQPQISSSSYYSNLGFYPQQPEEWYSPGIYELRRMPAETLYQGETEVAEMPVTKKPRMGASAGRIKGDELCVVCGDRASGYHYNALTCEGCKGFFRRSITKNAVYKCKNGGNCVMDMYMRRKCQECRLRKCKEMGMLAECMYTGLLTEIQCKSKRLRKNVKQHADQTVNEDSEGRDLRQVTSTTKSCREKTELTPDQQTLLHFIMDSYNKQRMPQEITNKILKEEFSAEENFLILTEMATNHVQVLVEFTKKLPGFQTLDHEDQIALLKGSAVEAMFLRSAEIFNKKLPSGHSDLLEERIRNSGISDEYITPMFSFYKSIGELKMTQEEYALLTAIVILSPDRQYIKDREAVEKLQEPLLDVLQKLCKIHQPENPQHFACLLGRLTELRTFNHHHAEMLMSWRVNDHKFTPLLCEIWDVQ

The target in test [14] is Androgen receptor (Homo sapiens) (UniProt P10275). Briefly: ATG_AR_TRANS: Attagene TRANS-FACTORIAL HepG2 Assay for human Androgen Receptor (AR) (AID 2282973). The note with it: HepG2 Attagene TRANS-FACTORIAL AR reporter transcription. In a few lines: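 HepG2 cells transiently transfected with AR-Gal4 chimera and GAL4-UAS reporter units; chemical exposure 24 h. Reporter mRNA quantified by RT-PCR with fluorescent labelling and capillary electrophoresis; gain-of-signal fitted against DMSO.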

Test [15] has as its target Glucocorticoid receptor (Homo sapiens) (UniProt P04150). Briefly: ATG_GR_TRANS: Attagene TRANS-FACTORIAL HepG2 Assay for human Glucocorticoid Receptor (GR) (AID 2282978).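 Further: activators score as hits since higher reporter transcript over DMSO is fitted.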 Particulars: HepG2 Attagene TRANS GR reporter, mRNA transcription. The procedure, abridged: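 HepG2 cells transiently transfected with GAL4-UAS reporter units and exogenous GR-Gal4 chimera, dosed 24 h. Reporter mRNA by RT-PCR, FAM labeling, HpaI digest and capillary electrophoresis; gain-of-signal fit versus DMSO.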

The nature of test [16]: ATG_GAL4_TRANS: Attagene TRANS-FACTORIAL HepG2 Assay for GAL4 (Internal Marker) (AID 2282976). The note with it: HepG2 Attagene TRANS GAL4 internal marker reporter. The procedure, abridged:
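Background-control readout: GAL4-UAS reporter transcript in transiently transfected HepG2 cells after 24 h compound exposure. Measured by RT-PCR, 6-FAM primer extension, HpaI digest and capillary electrophoresis; gain-of-signal fit versus DMSO.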

For test [17], the target named is Estrogen receptor (Homo sapiens) (UniProt P03372). As to the kind of experiment: ATG_ERa_TRANS: Attagene TRANS-FACTORIAL HepG2 Assay for human Estrogen Receptor alpha (ERa) (AID 2282970). Particulars: HepG2 Attagene TRANS ERa GAL4 reporter, mRNA. In a few lines: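 HepG2 cells transiently transfected with multiplexed GAL4-UAS reporter units read out chimeric NR-Gal4 activity. After 24 h compound exposure, reporter mRNA was quantified by RT-PCR, 6-FAM labeling, HpaI digestion and capillary electrophoresis, relative to DMSO.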
Estrogen receptor (Homo sapiens), sequence (P03372 whole entry, looked up, the tested form may be a part): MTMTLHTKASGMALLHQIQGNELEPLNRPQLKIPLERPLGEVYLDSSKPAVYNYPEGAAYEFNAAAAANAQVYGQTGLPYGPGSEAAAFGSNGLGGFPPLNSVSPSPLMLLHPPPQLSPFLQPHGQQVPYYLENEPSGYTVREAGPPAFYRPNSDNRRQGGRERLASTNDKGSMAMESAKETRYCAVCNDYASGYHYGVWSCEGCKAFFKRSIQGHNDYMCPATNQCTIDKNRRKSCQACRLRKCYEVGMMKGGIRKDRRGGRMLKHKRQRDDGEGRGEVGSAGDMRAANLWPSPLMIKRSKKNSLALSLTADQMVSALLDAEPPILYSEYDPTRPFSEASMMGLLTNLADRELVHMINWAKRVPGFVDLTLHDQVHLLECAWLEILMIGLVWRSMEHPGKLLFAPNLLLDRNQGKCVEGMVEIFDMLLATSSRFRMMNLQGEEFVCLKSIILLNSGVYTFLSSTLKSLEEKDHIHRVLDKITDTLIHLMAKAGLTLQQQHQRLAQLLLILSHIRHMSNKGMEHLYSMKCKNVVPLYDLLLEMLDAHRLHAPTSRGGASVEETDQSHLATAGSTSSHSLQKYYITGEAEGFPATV

The target in test [18] is Nuclear receptor subfamily 1 group I member 3 (Homo sapiens) (UniProt Q14994). Briefly: ATG_CAR_TRANS: Attagene TRANS-FACTORIAL HepG2 Assay for human Constitutive Androstane Receptor (CAR) (AID 2282969).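 Further: activators raise reporter mRNA above DMSO so AC50 marks induction.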 The note with it: HepG2 Attagene TRANS-FACTORIAL CAR reporter. The procedure, abridged:
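HepG2 cells transiently transfected with multiplexed GAL4-UAS reporter units expressing chimeric NR-Gal4 proteins; compound exposure 24 h. Reporter mRNA measured by RT-PCR, 6-FAM labelling, HpaI digestion and capillary electrophoresis; gain-of-signal fitted against DMSO baseline.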

Transcriptional activator Myb (Homo sapiens), sequence (P10242 whole entry, looked up): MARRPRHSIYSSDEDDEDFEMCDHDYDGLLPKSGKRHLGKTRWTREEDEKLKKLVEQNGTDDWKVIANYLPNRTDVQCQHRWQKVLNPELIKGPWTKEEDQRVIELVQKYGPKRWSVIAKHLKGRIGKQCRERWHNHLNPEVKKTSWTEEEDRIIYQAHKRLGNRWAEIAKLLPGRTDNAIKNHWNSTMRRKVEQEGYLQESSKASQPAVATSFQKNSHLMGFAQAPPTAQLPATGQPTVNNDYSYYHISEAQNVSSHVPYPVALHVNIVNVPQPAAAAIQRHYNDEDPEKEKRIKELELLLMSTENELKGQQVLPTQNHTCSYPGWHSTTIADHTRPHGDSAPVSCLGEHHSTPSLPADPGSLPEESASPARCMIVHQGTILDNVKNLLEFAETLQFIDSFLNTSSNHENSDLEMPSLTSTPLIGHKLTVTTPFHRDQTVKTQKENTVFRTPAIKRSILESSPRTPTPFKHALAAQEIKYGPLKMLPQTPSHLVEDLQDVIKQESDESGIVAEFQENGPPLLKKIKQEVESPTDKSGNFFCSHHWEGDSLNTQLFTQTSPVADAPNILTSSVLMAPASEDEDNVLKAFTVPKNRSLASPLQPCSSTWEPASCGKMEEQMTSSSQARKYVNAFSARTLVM
Hepatocyte nuclear factor 4-alpha (Homo sapiens), sequence (P41235 whole entry, looked up, the tested form may be a part): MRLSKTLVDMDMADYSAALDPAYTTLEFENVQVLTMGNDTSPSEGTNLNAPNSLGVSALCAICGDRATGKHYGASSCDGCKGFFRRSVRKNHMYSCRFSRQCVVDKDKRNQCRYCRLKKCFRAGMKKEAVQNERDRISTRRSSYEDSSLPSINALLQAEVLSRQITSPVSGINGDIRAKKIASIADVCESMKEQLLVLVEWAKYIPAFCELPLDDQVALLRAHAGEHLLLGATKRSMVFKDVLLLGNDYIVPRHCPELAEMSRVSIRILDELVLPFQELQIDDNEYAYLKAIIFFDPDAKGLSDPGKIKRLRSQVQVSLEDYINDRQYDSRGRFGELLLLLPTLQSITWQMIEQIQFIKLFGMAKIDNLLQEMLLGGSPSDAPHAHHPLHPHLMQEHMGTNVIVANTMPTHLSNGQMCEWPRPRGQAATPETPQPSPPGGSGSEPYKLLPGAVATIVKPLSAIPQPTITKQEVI
Oxysterols receptor LXR-beta (Homo sapiens), sequence (P55055 whole entry, looked up, the tested form may be a part): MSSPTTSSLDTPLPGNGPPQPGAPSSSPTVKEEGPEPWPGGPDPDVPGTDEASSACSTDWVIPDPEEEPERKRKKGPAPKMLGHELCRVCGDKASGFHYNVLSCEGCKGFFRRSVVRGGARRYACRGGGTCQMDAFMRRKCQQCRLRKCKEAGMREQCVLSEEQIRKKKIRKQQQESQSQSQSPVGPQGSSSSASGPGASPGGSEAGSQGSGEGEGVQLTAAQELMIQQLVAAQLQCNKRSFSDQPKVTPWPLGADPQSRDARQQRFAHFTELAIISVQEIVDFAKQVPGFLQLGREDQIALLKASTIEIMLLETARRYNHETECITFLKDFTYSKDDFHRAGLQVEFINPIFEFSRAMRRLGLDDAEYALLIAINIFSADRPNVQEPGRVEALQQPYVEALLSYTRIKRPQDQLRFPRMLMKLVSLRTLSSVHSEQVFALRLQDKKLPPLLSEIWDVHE
Glucocorticoid receptor (Homo sapiens), sequence (P04150 whole entry, looked up, the tested form may be a part): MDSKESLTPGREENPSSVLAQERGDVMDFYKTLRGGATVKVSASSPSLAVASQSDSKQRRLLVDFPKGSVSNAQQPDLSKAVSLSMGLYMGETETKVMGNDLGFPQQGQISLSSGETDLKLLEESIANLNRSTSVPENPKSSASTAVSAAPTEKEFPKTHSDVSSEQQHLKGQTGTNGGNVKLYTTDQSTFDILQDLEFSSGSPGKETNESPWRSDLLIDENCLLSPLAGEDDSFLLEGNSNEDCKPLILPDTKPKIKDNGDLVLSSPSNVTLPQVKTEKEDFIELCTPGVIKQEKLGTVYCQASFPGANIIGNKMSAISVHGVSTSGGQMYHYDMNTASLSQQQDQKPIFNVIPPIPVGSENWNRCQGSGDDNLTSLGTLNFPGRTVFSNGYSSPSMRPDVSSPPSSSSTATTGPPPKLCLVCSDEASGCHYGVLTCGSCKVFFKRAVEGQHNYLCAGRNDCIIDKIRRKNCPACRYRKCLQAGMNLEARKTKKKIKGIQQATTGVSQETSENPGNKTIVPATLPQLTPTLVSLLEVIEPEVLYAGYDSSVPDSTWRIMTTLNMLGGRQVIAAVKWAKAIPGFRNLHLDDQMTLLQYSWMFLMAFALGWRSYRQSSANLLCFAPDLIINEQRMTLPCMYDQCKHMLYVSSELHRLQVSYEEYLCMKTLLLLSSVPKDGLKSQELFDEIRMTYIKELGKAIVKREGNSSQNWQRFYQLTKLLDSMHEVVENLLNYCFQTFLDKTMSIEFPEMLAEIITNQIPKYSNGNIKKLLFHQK

On to `COc1ccccc1OC`, for which the result in [1], in test [2], in [3], in [4], in test [5] and in [6] was inactive. The molecule was called inactive in test [7], in test [8], in test [9], in test [10] and in test [11].

As for `C=CC(=O)N(C)C`, the call in [1], in test [2], in test [3], in test [12], in [4] and in test [5] was inactive. The molecule was called inactive in [8], in test [9] and in test [11].

Consider `O=C(OC1CCCCC1)c1ccccc1C(=O)OC1CCCCC1`, for which the call in test [1], in test [3], in test [13], in test [8], in [9] and in test [10] was inactive. For the same molecule, the call in test [11] was inactive. Moreover, the AC50 in test [2] is 62.1 µM (active).

As to `CCC(=O)C(CC(C)N(C)C)(c1ccccc1)c1ccccc1` (configuration not stated), the result in test [1], in [2], in test [3], in [14], in test [12] and in test [15] was inactive. The molecule was classed as inactive in [13], in [5], in test [9] and in [11].

In the case of `O=[N+]([O-])c1ccc2c3c(cccc13)CC2`, the result in test [1], in test [3], in test [12], in test [16], in [13] and in test [7] was inactive. Also, the outcome in [9] and in test [11] was inactive. For the same molecule, in test [2], the concentration at half-maximal activity (AC50) was 0.0823 µM (active).

In the case of `NC(=S)Nc1ccccc1`, the result in test [1], in test [2], in [3], in test [12], in test [6] and in test [7] was inactive. In addition, the outcome in test [8], in test [9] and in test [11] was inactive. Besides, the AC50 in test [17] is 64.2 µM (active).

With `ClC(Cl)=C(Cl)C(Cl)=C(Cl)Cl`, the molecule was called inactive in [1], in [2], in [17], in test [12], in test [15] and in test [5]. For the same molecule, the result in test [6], in test [7], in test [8], in test [9], in test [10] and in test [11] was inactive. In [3], the AC50 was 137 µM (active).

Consider `CCOP(OCC)OCC`, for which the molecule was classed as inactive in test [1], in test [2], in [18], in test [3], in [16] and in test [13]. Further, the molecule was classed as inactive in [5], in test [6], in test [7], in [8], in test [10] and in test [11].

The term AC50 denotes the midpoint of the concentration-response curve, whichever way the signal moves.

The record behind these values is PubChem BioAssay (EPA / NIEHS).
